From PubChem BioAssay (NCI)
This is part of a sample that, as a whole, favours compounds with a hit. Of some 79,000 tested, about 15% had one in any assay. The source made the active and inactive calls. Cut-off read from the data, not from the text of the source: active = growth inhibition above about 70%; inactive = the rest.

How the values were obtained:
[1] = NCI Yeast Anticancer Drug Screen. Data for the rad50 strain (AID 155);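 note: 0% = growth of vehicle-only cultures of the same strain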; conditions: S. cerevisiae rad50 strain growth inhibition, stronger effect = higher value
Summary of the method: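 Cells are treated with compound, grown, and their growth is then scored against vehicle-only cultures of the same repair-deficient yeast strain.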

[2] = NCI Yeast Anticancer Drug Screen. Data for the mec2-1 strain (AID 157); conditions: S. cerevisiae mec2-1 strain, stronger effect = higher value
Summary of the method: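 Using mec2-1 yeast: add compound, measure growth, express inhibition versus vehicle-treated cultures.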

[3] = NCI Yeast Anticancer Drug Screen. Data for the sgs1 mgt1 strain (AID 161);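 note: 0% = growth of cultures given vehicle only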; conditions: S. cerevisiae sgs1 mgt1 strain, stronger effect = higher value
Summary of the method: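 Compounds are added to genetically altered yeast, and growth is compared with cultures given vehicle alone to give percent inhibition.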

[4] = NCI Yeast Anticancer Drug Screen. Data for the cln2 rad14 strain (AID 165);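 note: 0% = growth equal to vehicle treated cultures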; conditions: S. cerevisiae cln2 rad14 strain, stronger effect = higher value
Summary of the method: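 Yeast strain cln2 rad14, bearing defects in cell cycle control and DNA repair, serves as the test system; values reflect growth inhibition compared with vehicle.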

[5] = NCI Yeast Anticancer Drug Screen. Data for the bub3 strain (AID 167); conditions: S. cerevisiae bub3 mutant strain, stronger effect = higher value
Summary of the method: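 Part of a panel of yeast mutants defective in DNA damage repair or cell cycle regulation. Each strain is grown with compound, and inhibition is calculated relative to solvent-treated cultures.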

[6] = NCI Yeast Anticancer Drug Screen. Data for the mlh1 rad18 strain (AID 175); conditions: S. cerevisiae mlh1 rad18 strain growth inhibition, stronger effect = higher value
Summary of the method: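 Steps: expose repair-defective yeast to compound; measure growth; express inhibition against vehicle-treated controls.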

[7] = at 5.0 µM (retest, dose inferred, filed as 0.5)
[8] = at 50.0 µM (retest, dose inferred, filed as 5.0)

Measured: growth inhibition

c1ccc2nc3[nH]c4ccccc4c3cc2c1
inactive: [1]; [7] 24% | [2]; [7] 18% | [2]; [8] 52% | [2]; at 50.0 µM 53.6% | [3]; [7] 14% | [3]; [8] 40% | [3]; at 50.0 µM 50.8% | [4]; [7] 22% | [4]; [8] 39% | [4]; at 50.0 µM 44.8% | [5]; [7] 18% | [5]; [8] 46% | [5]; at 50.0 µM 50.6% | [6]; [7] 18% | [6]; [8] 45% | [6]; at 50.0 µM 69.2%
active: [1]; [8] 87% | [1]; at 50.0 µM 85.2%

c1ccc(OCC2c3ccccc3Nc3ccccc32)cc1
active: [1]; [7] 98% | [1]; [8] 97% | [1]; at 50.0 µM 71.9% | [2]; [7] 99% | [2]; [8] 98% | [3]; [7] 99% | [3]; [8] 97% | [4]; [7] 99% | [4]; [8] 96% | [5]; [7] 92% | [5]; [8] 97% | [6]; [7] 99% | [6]; [8] 95%
inactive: [2]; at 50.0 µM 28.6% | [3]; at 50.0 µM 26.9% | [4]; at 50.0 µM -51.8% | [5]; at 50.0 µM -0.2% | [6]; at 50.0 µM 67.2%

CCCCCN=Cc1c(O)c(O)c(C(C)C)c2cc(C)c(-c3c(C)cc4c(C(C)C)c(O)c(O)c(C=NCCCCC)c4c3O)c(O)c12
inactive: [1]; [7] 2% | [1]; [8] 43% | [1]; at 50.0 µM 14.8% | [2]; [7] -44% | [2]; [8] 17% | [2]; at 50.0 µM 62.9% | [3]; [7] 2% | [3]; [8] 50% | [4]; [7] 1% | [4]; [8] 11% | [4]; at 50.0 µM 20.4% | [5]; [7] -2% | [5]; [8] 40% | [5]; at 50.0 µM 30% | [6]; [7] 1% | [6]; [8] 25% | [6]; at 50.0 µM 68.5%
active: [3]; at 50.0 µM 71.8%

CC(=O)Nc1ccc2c(c1)C(S)c1ccccc1-2 (stereo not given)
active: [6]; [8] 71%
inactive: [1]; [7] -5% | [1]; [8] 32% | [1]; at 50.0 µM 52% | [2]; [7] 9% | [2]; [8] 27% | [2]; at 50.0 µM 31.7% | [3]; [7] 2% | [3]; [8] 53% | [3]; at 50.0 µM 46.6% | [4]; [7] -70% | [4]; [8] 18% | [4]; at 50.0 µM 33.2% | [5]; [7] -1% | [5]; [8] -60% | [5]; at 50.0 µM 49.4% | [6]; [7] -2% | [6]; at 50.0 µM 37.2%

Cc1cc2c(c3c1C(=O)CC3)C(C)(C)CC2(C)C
inactive: [1]; [7] 1% | [1]; at 50.0 µM 2.9% | [2]; [7] -1% | [2]; at 50.0 µM 9.15% | [3]; [7] 1% | [3]; at 50.0 µM 1.65% | [4]; [7] -2% | [4]; at 50.0 µM -4.5% | [5]; [7] 25% | [6]; [7] -3% | [6]; [8] 64% | [6]; at 50.0 µM 6.05%
active: [1]; [8] 77% | [2]; [8] 76% | [3]; [8] 70% | [4]; [8] 78% | [5]; [8] 92% | [5]; at 50.0 µM 70.2%

c1ccc([CH2][Sn]([CH2]c2ccccc2)([S]c2cccc3cccnc23)[S]c2cccc3cccnc23)cc1
inactive: [1]; [7] 67% | [1]; [8] 24% | [2]; [7] 61% | [2]; [8] 18% | [3]; [7] 65% | [3]; [8] 59% | [4]; [7] 17% | [4]; [8] -5% | [5]; [7] 61% | [5]; [8] 30% | [6]; [7] 46% | [6]; [8] 16%
active: [1]; at 50.0 µM 94.2% | [2]; at 50.0 µM 92.5% | [3]; at 50.0 µM 89.6% | [4]; at 50.0 µM 84.5% | [5]; at 50.0 µM 93% | [6]; at 50.0 µM 93.5%

O=Cc1ccc(-c2nccc3c2[nH]c2ccccc23)o1
inactive: [1]; [7] 23% | [1]; [8] 35% | [2]; [7] 15% | [2]; [8] 17% | [2]; at 50.0 µM 26.9% | [3]; [7] 17% | [3]; [8] 20% | [3]; at 50.0 µM 19.1% | [4]; [7] 12% | [4]; [8] 16% | [4]; at 50.0 µM 16.1% | [5]; [7] 24% | [5]; [8] 14% | [5]; at 50.0 µM 8.9% | [6]; [7] 21% | [6]; [8] 25% | [6]; at 50.0 µM -1.45%
active: [1]; at 50.0 µM 78.2%

FC(F)(F)c1cc(NC(=S)SC2CCCCC2)ccc1Cl
inactive: [1]; [7] 12% | [1]; at 50.0 µM 41% | [2]; [7] 4% | [3]; [7] 4% | [4]; [7] -16% | [5]; [7] 12% | [6]; [7] 16%
active: [1]; [8] 97% | [2]; [8] 99% | [2]; at 50.0 µM 79.2% | [3]; [8] 98% | [3]; at 50.0 µM 88% | [4]; [8] 97% | [4]; at 50.0 µM 88.8% | [5]; [8] 98% | [5]; at 50.0 µM 85.9% | [6]; [8] 97% | [6]; at 50.0 µM 90%

O=C(Nc1ccccc1-c1nn(CN2CCNCC2)c(=S)n(CN2CCNCC2)c1=O)C(F)(F)F
inactive: [1]; [7] 0% | [1]; [8] 17% | [1]; at 50.0 µM 7.5% | [2]; [7] 0% | [2]; [8] 10% | [2]; at 50.0 µM 25.9% | [3]; [7] -2% | [3]; [8] 13% | [3]; at 50.0 µM 12.6% | [4]; [7] -4% | [4]; [8] 10% | [4]; at 50.0 µM 68.1% | [5]; [7] 1% | [5]; [8] 0% | [5]; at 50.0 µM 8.65% | [6]; [7] -2% | [6]; [8] 14% | [6]; at 50.0 µM 38.6%

Nc1ccccc1-c1nc2c(ccc3ccccc32)[nH]1
active: [1]; at 50.0 µM 79.7% | [3]; at 50.0 µM 88.8% | [6]; at 50.0 µM 80.5%
inactive: [1]; [7] -1% | [1]; [8] 10% | [2]; [7] -17% | [2]; [8] -10% | [2]; at 50.0 µM 4.6% | [3]; [7] -16% | [3]; [8] -5% | [4]; [7] 8% | [4]; [8] -10% | [4]; at 50.0 µM 24.6% | [5]; [7] -3% | [5]; [8] 2% | [5]; at 50.0 µM 62.3% | [6]; [7] 0% | [6]; [8] -18%
